Experiment in all cases: DAPPL (digital affinity profiling via proximity ligation, sequencing); 10 mM Tris-HCl pH 7.5, 50 mM NaCl, 1 mM DTT, 4% glycerol, room temperature, 30 min; GST-TFs on glutathione beads, 16-mer random dsDNA library, 0.1% formaldehyde crosslink after washing; high values mean tight binding
Conditions in all cases: protein: recombinant; tags: N-terminal GST; dsDNA, one strand shown

In one assay the target is T1, FLI1 (Homo sapiens, UniProt Q01543 1-452).
T1 sequence: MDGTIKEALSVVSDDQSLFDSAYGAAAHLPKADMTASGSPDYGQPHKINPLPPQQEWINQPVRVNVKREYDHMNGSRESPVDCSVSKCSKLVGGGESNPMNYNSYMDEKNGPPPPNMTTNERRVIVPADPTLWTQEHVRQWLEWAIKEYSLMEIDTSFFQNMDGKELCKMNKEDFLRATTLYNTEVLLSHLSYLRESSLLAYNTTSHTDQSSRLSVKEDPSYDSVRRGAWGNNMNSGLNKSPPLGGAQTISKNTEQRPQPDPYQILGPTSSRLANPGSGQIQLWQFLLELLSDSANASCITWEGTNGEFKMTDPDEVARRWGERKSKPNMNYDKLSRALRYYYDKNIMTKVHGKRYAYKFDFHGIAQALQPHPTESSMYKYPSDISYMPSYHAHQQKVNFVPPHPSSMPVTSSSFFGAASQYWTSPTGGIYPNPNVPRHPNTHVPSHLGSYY
The method in brief:
(§1)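 A tag-only sample was pooled with DNA-barcoded human transcription factors that had been expressed in yeast as GST fusions and captured on glutathione beads. The pools were incubated for 30 min at room temperature with 200 nmole of a random double-stranded 16-mer DNA library in Tris/NaCl/DTT/glycerol buffer, then washed, crosslinked with 0.1% formaldehyde, proximity-ligated (BsaI/T4 ligase, 1 h, 37 °C), PCR-amplified and sequenced on an Illumina NextSeq500. Binding signal is each hexamer's read frequency for a factor divided by its frequency for the tag-only sample.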

A further assay has as its target T2, ELK1 (Homo sapiens, UniProt P19419 1-428).
T2 sequence: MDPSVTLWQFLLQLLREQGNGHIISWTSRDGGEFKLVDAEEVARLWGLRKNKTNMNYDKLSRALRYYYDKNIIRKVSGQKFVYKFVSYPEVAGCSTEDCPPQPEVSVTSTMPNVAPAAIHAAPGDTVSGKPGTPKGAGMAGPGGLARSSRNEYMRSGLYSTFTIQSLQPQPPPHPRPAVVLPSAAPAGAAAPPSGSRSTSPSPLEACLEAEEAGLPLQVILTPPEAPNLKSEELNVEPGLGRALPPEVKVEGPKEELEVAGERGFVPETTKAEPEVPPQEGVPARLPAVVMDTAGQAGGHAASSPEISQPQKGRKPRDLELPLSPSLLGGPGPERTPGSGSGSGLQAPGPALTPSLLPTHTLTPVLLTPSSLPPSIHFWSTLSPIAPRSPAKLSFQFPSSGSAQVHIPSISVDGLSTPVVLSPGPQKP
The essentials:
as §1

A further assay deals with T3, GABPA (Homo sapiens, UniProt Q06546 1-454).
T3 sequence: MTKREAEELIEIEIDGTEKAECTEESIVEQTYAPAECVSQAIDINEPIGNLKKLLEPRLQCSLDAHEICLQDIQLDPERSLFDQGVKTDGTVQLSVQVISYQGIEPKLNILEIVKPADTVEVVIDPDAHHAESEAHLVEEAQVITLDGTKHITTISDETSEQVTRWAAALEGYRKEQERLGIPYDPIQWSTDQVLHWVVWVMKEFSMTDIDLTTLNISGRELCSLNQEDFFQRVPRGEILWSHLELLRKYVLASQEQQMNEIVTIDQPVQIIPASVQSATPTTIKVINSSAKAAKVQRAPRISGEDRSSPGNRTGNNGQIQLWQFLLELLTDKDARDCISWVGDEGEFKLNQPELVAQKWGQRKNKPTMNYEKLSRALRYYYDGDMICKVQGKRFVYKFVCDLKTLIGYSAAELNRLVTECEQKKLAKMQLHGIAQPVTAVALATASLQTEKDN
The method in brief: as §1

The target of a further assay is T4, ERG (Homo sapiens, UniProt P11308 1-479).
T4 sequence: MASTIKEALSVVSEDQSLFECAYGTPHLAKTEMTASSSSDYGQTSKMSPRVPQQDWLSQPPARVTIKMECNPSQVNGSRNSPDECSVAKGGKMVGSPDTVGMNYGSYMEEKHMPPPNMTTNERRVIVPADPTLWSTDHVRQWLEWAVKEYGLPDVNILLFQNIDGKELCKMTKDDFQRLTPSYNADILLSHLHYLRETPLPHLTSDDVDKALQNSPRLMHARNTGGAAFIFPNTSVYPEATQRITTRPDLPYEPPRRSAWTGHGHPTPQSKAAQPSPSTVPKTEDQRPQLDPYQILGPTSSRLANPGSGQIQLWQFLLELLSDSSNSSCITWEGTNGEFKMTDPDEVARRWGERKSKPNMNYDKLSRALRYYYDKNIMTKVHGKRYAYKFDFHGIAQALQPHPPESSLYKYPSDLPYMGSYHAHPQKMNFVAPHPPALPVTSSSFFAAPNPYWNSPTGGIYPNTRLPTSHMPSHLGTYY
The essentials: as §1

The next assay deals with ELF1 (Homo sapiens, UniProt P32519 1-619). The method in brief:
as §1

The target in another assay is T5, EHF (Homo sapiens, UniProt Q9NZC4 1-300).
T5 sequence: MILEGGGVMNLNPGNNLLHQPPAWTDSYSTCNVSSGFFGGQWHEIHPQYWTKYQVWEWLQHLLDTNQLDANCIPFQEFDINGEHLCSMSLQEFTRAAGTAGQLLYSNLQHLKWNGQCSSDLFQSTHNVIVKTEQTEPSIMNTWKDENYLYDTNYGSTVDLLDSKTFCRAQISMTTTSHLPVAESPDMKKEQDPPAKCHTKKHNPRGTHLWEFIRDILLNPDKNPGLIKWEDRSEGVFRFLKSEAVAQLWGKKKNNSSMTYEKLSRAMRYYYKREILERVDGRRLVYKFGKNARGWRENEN
The method in brief: as §1

Another assay concerns the target SPI1 (Homo sapiens, UniProt P17947 1-270). The essentials:
as §1

Another assay has as its target SPIB (Homo sapiens, UniProt Q01892 1-262). The essentials: as §1
For a further assay, the target named is T6, ELK3 (Homo sapiens, UniProt P41970 1-407).
T6 sequence: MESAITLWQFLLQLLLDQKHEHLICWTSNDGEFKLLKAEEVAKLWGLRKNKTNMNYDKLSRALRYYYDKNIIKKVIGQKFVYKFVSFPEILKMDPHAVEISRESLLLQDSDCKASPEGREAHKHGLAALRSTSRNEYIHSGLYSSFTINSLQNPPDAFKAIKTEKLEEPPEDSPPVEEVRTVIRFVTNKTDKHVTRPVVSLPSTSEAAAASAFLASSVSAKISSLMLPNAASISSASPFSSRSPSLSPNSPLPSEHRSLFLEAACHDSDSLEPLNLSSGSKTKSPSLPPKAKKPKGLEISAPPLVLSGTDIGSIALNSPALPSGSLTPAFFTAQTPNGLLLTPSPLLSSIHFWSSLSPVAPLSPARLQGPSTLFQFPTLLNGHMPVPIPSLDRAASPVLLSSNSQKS
The essentials:
as §1

Sequence of SPIB (Q01892 whole entry): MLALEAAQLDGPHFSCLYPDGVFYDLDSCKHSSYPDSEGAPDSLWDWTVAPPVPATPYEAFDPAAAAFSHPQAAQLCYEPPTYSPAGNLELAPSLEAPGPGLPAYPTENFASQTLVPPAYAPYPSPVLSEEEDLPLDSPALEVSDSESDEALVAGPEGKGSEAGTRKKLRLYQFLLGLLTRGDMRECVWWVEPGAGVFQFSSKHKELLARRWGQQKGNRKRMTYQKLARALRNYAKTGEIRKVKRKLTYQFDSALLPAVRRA
Sequence of ELF1 (P32519 whole entry): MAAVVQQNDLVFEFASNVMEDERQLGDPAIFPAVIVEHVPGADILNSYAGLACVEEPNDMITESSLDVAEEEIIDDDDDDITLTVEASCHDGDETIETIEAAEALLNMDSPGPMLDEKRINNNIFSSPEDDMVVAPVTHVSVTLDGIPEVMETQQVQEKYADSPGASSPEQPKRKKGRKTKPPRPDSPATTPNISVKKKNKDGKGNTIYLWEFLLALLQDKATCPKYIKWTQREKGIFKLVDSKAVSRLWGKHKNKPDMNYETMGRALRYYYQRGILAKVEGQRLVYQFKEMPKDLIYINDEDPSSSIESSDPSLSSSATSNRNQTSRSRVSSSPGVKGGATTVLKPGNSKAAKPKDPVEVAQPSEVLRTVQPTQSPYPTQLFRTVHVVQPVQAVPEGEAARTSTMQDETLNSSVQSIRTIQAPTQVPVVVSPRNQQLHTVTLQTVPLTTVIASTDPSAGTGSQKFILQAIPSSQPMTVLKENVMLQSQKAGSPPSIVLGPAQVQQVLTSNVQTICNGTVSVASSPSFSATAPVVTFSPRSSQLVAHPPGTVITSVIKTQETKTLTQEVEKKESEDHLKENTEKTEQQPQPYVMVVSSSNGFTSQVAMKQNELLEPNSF

Regarding ATTACG, the binding signal was 1.22 fold enrichment (6-mer frequency, TF over GST control) with FLI1; 1.13 fold enrichment (6-mer frequency, TF over GST control) in the assay with ELK1; 1.25 fold enrichment (6-mer frequency, TF over GST control) in the assay with GABPA; 1.17 fold enrichment (6-mer frequency, TF over GST control) with ERG; 1.2 fold enrichment (6-mer frequency, TF over GST control) with ELF1; 1.12 fold enrichment (6-mer frequency, TF over GST control) with EHF. Also, the binding signal with SPI1 was 1.23 fold enrichment (6-mer frequency, TF over GST control); in the assay with SPIB it was 1.18 fold enrichment (6-mer frequency, TF over GST control); with ELK3 it was 1.25 fold enrichment (6-mer frequency, TF over GST control).
Consider TTCTGT, for which the binding signal in the assay with FLI1 was 1.26 fold enrichment (6-mer frequency, TF over GST control); in the assay with ELK1 it was 1.3 fold enrichment (6-mer frequency, TF over GST control); with GABPA, 1.3 fold enrichment (6-mer frequency, TF over GST control); in the assay with ERG, 1.27 fold enrichment (6-mer frequency, TF over GST control); with ELF1, 1.27 fold enrichment (6-mer frequency, TF over GST control); with EHF, 1.25 fold enrichment (6-mer frequency, TF over GST control). The binding signal in the assay with SPI1 was 1.37 fold enrichment (6-mer frequency, TF over GST control); with SPIB it was 1.22 fold enrichment (6-mer frequency, TF over GST control); with ELK3, 1.33 fold enrichment (6-mer frequency, TF over GST control).
Take GATTTC: the binding signal is 1.77 fold enrichment (6-mer frequency, TF over GST control) with FLI1; 1.78 fold enrichment (6-mer frequency, TF over GST control) in the assay with ELK1; 1.55 fold enrichment (6-mer frequency, TF over GST control) with GABPA; 2.15 fold enrichment (6-mer frequency, TF over GST control) with ERG; 1.62 fold enrichment (6-mer frequency, TF over GST control) in the assay with ELF1; 1.71 fold enrichment (6-mer frequency, TF over GST control) with EHF. Moreover, the binding signal in the assay with SPI1 is 1.67 fold enrichment (6-mer frequency, TF over GST control); in the assay with SPIB, 1.72 fold enrichment (6-mer frequency, TF over GST control); with ELK3, 1.73 fold enrichment (6-mer frequency, TF over GST control).
For the sequence CCTTCG, the binding signal with FLI1 was 1.31 fold enrichment (6-mer frequency, TF over GST control); with ELK1, 1.33 fold enrichment (6-mer frequency, TF over GST control); with GABPA, 1.35 fold enrichment (6-mer frequency, TF over GST control); with ERG, 1.3 fold enrichment (6-mer frequency, TF over GST control); with ELF1, 1.33 fold enrichment (6-mer frequency, TF over GST control); in the assay with EHF it was 1.19 fold enrichment (6-mer frequency, TF over GST control). In addition, the binding signal in the assay with SPI1 was 1.32 fold enrichment (6-mer frequency, TF over GST control); with SPIB, 1.41 fold enrichment (6-mer frequency, TF over GST control); in the assay with ELK3, 1.65 fold enrichment (6-mer frequency, TF over GST control).
With CCTTTG, the binding signal with FLI1 is 1.32 fold enrichment (6-mer frequency, TF over GST control); with ELK1, 1.3 fold enrichment (6-mer frequency, TF over GST control); with GABPA, 1.4 fold enrichment (6-mer frequency, TF over GST control); with ERG it was 1.37 fold enrichment (6-mer frequency, TF over GST control); with ELF1 it was 1.38 fold enrichment (6-mer frequency, TF over GST control); in the assay with EHF, 1.42 fold enrichment (6-mer frequency, TF over GST control). For the same sequence, the binding signal was 1.47 fold enrichment (6-mer frequency, TF over GST control) with SPI1; 1.28 fold enrichment (6-mer frequency, TF over GST control) with SPIB; 1.18 fold enrichment (6-mer frequency, TF over GST control) in the assay with ELK3.
Take AAGCTT: the binding signal in the assay with FLI1 was 1.31 fold enrichment (6-mer frequency, TF over GST control); with ELK1, 1.33 fold enrichment (6-mer frequency, TF over GST control); in the assay with GABPA it was 1.22 fold enrichment (6-mer frequency, TF over GST control); with ERG, 1.33 fold enrichment (6-mer frequency, TF over GST control); in the assay with ELF1, 1.2 fold enrichment (6-mer frequency, TF over GST control); in the assay with EHF, 1.26 fold enrichment (6-mer frequency, TF over GST control). Also, the binding signal with SPI1 is 1.23 fold enrichment (6-mer frequency, TF over GST control); with SPIB, 1.32 fold enrichment (6-mer frequency, TF over GST control); with ELK3, 1.31 fold enrichment (6-mer frequency, TF over GST control).
Regarding TAAACC, the binding signal in the assay with FLI1 was 1.27 fold enrichment (6-mer frequency, TF over GST control); with ELK1, 1.22 fold enrichment (6-mer frequency, TF over GST control); with GABPA, 1.22 fold enrichment (6-mer frequency, TF over GST control); with ERG it was 1.21 fold enrichment (6-mer frequency, TF over GST control); with ELF1, 1.26 fold enrichment (6-mer frequency, TF over GST control); with EHF, 1.17 fold enrichment (6-mer frequency, TF over GST control). Further, the binding signal with SPI1 is 1.19 fold enrichment (6-mer frequency, TF over GST control); in the assay with SPIB it was 1.31 fold enrichment (6-mer frequency, TF over GST control); with ELK3, 1.25 fold enrichment (6-mer frequency, TF over GST control).

(Values after paper PMC7862700, “An all-to-all approach to the identification of sequence-specific readers for epigenetic DNA modifications on cytosine”.)
